Shown are actives, neighbours in structure and some others; about 1.6% of the full set was active somewhere.
HTR5A inv ag: HTR5A inverse agonism, opioid heterodimer counter-screen; inhibition, % at 9.3 µM; hit rate 0.083% among 340,000; HTR5A cell line, luminescence; in the data active = inhibition mostly above about 23%, no sharp cut-off; inactive = mostly below about 18%;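 note: 0% = cells with DMSO and 100% = no-cell wells with DMSO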
MOR-DOR inv ag: inverse agonists of human mu-delta opioid receptor heterodimerization; cell-based MOR-DOR heterodimer luminescence, inverse agonism; AID 504357; inhibition, % at 9.3 µM; hit rate 0.21% among 340,000; in the data active = inhibition above about 22%, passing the limit was not always enough;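 note: 0% = cells with DMSO and 100% = wells without cells with DMSO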
OPRM1-OPRD1 ag: agonists of human mu-delta opioid receptor heterodimerization | cells, OPRM1-OPRD1 heterodimerization, luminescence | activation, % at 9.3 µM | hit rate 0.3% among 340,000 | AID 504326; in the data active = activation above about 18%;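 note: 0% = vehicle-treated cells and 100% = reference agonist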
m5-HT2A agonist: mouse HTR2A agonism via beta-arrestin recruitment. AID 624169. P35363. CHO-K1 mHTR2A beta-arrestin complementation, luminescence; percent of 30 µM serotonin response. activation, % at 7.6 µM. hit rate 0.66% among 360,000;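 active = activation above a run cutoff, the mean activation of all tested compounds plus 3 SD, cut at about 14% in these data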;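 note: 0% = plate median of compound wells and 100% = 30 µM serotonin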
Target sequence (P35363 whole entry, looked up): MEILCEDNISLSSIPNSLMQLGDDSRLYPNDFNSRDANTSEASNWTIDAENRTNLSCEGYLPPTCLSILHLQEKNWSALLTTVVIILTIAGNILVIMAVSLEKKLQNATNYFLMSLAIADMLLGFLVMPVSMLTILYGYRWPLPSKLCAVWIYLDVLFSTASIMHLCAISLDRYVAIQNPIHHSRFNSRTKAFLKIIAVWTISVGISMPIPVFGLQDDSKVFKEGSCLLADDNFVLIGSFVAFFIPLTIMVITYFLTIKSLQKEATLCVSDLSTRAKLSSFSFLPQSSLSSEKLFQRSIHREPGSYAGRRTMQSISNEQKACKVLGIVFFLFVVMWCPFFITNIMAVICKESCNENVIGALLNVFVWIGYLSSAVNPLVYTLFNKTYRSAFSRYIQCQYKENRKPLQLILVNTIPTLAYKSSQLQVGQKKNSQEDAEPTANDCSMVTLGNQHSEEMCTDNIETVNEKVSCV
HTR5A ag: HTR5A agonism, opioid heterodimer counter-screen | P47898 | HTR5A agonist assay, luminescence, cell-based | activation, % at 9.3 µM | hit rate 0.61% among 340,000 | AID 504692; in the data active = activation mostly above about 9.5%, no sharp cut-off; inactive = mostly below about 7.6%;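 note: 0% = cells with vehicle only and 100% = reference agonist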
OPRM1 ag: activates human mu opioid receptor in HTR2A counterscreen. shares compounds with m5-HT2A agonist. U2OS OPRM1 beta-arrestin PathHunter, luminescence; DMSO 0%, DAMGO 9.3 µM 100%. activation, % at 9.3 µM. hit rate 5.3% among 2,300. AID 624380;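 active = mean activation above the mean of DMSO-only wells plus 3 SD, cut at about 0.5% in these data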
HTR2A ag conf: mouse HTR2A agonism confirmed | activation, % at 7.6 µM | hit rate 19% among 2,300 | CHO-K1 PathHunter beta-arrestin recruitment, luminescence; DMSO 0%, 30 µM serotonin 100% | shares compounds with m5-HT2A agonist | AID 624381;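 active = mean activation across triplicates above the hit threshold derived in the original primary screen, cut at about 15% in these data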
Starred values were filed as active, the others as inactive; nt = no result given.

SMILES | HTR5A inv ag | MOR-DOR inv ag | OPRM1-OPRD1 ag | m5-HT2A agonist | HTR5A ag | OPRM1 ag | HTR2A ag conf
COc1cc(Cl)ccc1OC1(C)CCN(Cc2ccc3ccccc3c2)C1 (stereo not drawn) | nt | nt | nt | -4.8 | nt | nt | nt
COc1ccccc1Cc1c(-c2ccc(C#N)cc2)nc2c(C)cc(Br)cn12 | nt | nt | nt | -4.3 | nt | nt | nt
N#Cc1c(C(F)(F)F)cc(-c2ccccc2)[nH]c1=O | 1.2 | 8.2 | -1.4 | 4.3 | -0.4 | nt | nt
CCN(Cc1ccccc1)C(=O)Cn1cc(S(=O)(=O)NC)c(S(=O)(=O)NC)c1 | -16.4 | 12.5 | -2.8 | 16.5* | 4.6 | -0.4 | -0.2
CCc1ccc(OCCCC(=O)Nc2ccc(S(=O)(=O)Nc3cc(C)nc(C)n3)cc2)cc1 | 0.1 | -9.9 | 1.2 | 14.9* | 0.0 | -0.6 | -6.5
O=C(c1ccc(NC2=NC3CS(=O)(=O)CC3S2)cc1)N1CCN(c2ccccc2F)CC1 (stereo not drawn) | -27.0 | 7.5 | -1.4 | 23.7* | 2.8 | -0.6 | -4.2
C[C@H](CO)N1C[C@H](C)[C@@H](CN(C)S(=O)(=O)c2ccccc2)Oc2ccc(NC(=O)c3ccncc3)cc2C1=O | 2.6 | 2.5 | -0.4 | 2.2 | -1.6 | nt | nt
CCOc1ccc(Cl)cc1-c1cc(C(=O)NC(C)C)[nH]n1 | nt | nt | nt | 4.9 | nt | nt | nt
Cc1ccc(NC(=O)CCS(=O)(=O)c2ccc3nc(C)sc3c2)c(C)c1 | nt | nt | nt | 1.0 | nt | nt | nt
CC(=O)c1ccc(N2CCN(C(=O)c3cc(-c4ccncc4)nc4ccc(Cl)cc34)CC2)cc1 | -17.3 | -0.3 | 0.1 | 14.8* | 8.2 | -0.6 | -3.4
CCOC(=O)C1(C)Oc2ccccc2C(C(=O)OC)=C1C(=O)OC (stereo not drawn) | -11.0 | 9.7 | -1.9 | 19.7* | 3.0 | -0.7 | -3.9
COc1cc(C(c2nnnn2C(C)(C)C)N2CCN(c3nc4ccccc4s3)CC2)ccc1O (stereo not drawn) | 19.2 | 5.7 | -1.4 | 29.2* | -2.4 | -0.6 | 9.3
O=C(c1ccc(CS(=O)c2cccc(Cl)c2)o1)N1CCOCC1 (stereo not drawn) | 2.7 | 15.9 | -3.2 | 17.7* | 1.1 | -0.7 | -1.7
O=C(NCc1ccc(F)cc1)OC1CC2CC1[C@H]1CCCCN1C2=O (stereo partly drawn) | nt | nt | nt | -2.2 | nt | nt | nt
O=C(c1ccco1)N1CCC(c2nc3c(nnn3Cc3c(Cl)cccc3Cl)c(=O)[nH]2)CC1 | -29.9 | -3.0 | 0.4 | -3.1 | 1.3 | nt | nt
CCC1(C)CC(CC(=O)O)(c2ccccc2OC)CCO1 (stereo not drawn) | -9.1 | 10.2 | -2.5 | 14.7* | 3.8 | -0.3 | 0.9
O=c1cc(C(F)(F)F)[nH]c2ccc(C(F)(F)F)cc12 | -26.6 | -31.8 | 6.1 | 26.2* | 8.2 | 0.0 | 4.7
COc1cccc(OC)c1C(=O)Nc1ccc(C(=O)c2ccncc2)cc1 | -14.2 | -0.7 | 0.1 | 18.6* | 4.7 | -0.4 | -2.6
COC(=O)[C@H]1C[C@@]2(O)CN(S(=O)(=O)c3ccc(C)cc3)C[C@@]2(OC(=O)NCc2ccccc2F)C[C@H]1C(=O)OC | nt | nt | nt | 19.4* | nt | -0.3 | -2.2
CC(C)C(=O)NC(NCC1CCCO1)C(Cl)(Cl)Cl (stereo not drawn) | -4.1 | -1.9 | 0.3 | 17.1* | 1.5 | -0.7 | -2.0
O=C(CN1CCN(CCC(=O)Nc2ccccc2F)CC1)Nc1ccc(F)cc1 | 13.6 | 15.5 | -3.5 | 0.5 | -0.4 | nt | nt
CCS(=O)(=O)c1nc(S(=O)(=O)c2ccc(C)cc2)c(N2CCCC2)s1 | -0.7 | -0.1 | 0.0 | -9.0 | -1.7 | nt | nt
Cn1c(NC(=O)c2cccc(Cn3cc(Cl)cn3)c2)nc2ccccc21 | -7.0 | -6.5 | 1.2 | 5.6 | 2.4 | nt | nt
COC(=O)[C@@]12C[C@@H](CC(=O)N3CCCC3)C(=O)N(CCc3ccc(OC)c(OC)c3)C1=CCC(C)(C)C2 | nt | nt | nt | 5.0 | nt | nt | nt
CCN1C(=O)[C@@H]2[C@@H]3CN(S(=O)(=O)c4ccc(C)cc4)[C@@H](c4ccccc4F)[C@@H]3C(=O)C[C@@H]2C1=O | nt | nt | nt | 15.1* | nt | -0.1 | 1.5
SMILES | HTR5A inv ag | MOR-DOR inv ag | OPRM1-OPRD1 ag | m5-HT2A agonist | HTR5A ag | OPRM1 ag | HTR2A ag conf
Cc1ccc(NC(=O)c2ccccc2-c2cc(C)no2)cc1 | 17.1 | 13.0 | -2.5 | 1.4 | -6.6 | nt | nt
O=C(CN1CCN(c2ccccn2)CC1)Nc1ccccc1 | -3.0 | 12.4 | -2.5 | 9.8 | 1.4 | nt | nt
O=S1(=O)CC(N2CCN(Cc3ccccc3F)CC2)CN1Cc1cn(Cc2cccc(Cl)c2)nn1 (stereo not drawn) | nt | nt | nt | 14.9* | nt | -0.6 | 3.3
O=C(c1cccc(C(F)(F)F)c1)C1CCCN(Cc2ccc(OCCO)cc2)C1 (stereo not drawn) | -15.5 | 9.0 | -1.6 | -4.5 | 5.9 | nt | nt
Cn1c(Cc2cccs2)nnc1SCC(=O)Nc1ccc(F)cc1F | -5.3 | -2.1 | 0.3 | 14.6* | 0.6 | -0.4 | -4.0
CN([C@@H](Cc1ccc(OS(=O)(=O)c2cccc3cnccc23)cc1)C(=O)N1CCN(c2ccccc2)CC1)S(=O)(=O)c1cccc2cnccc12 | -5.5 | -3.8 | 0.7 | 14.9* | 1.6 | -0.6 | 11.6
Cc1ncccc1C(=O)N1CCCC(C(=O)c2ccc3c4c(cccc24)CC3)C1 (stereo not drawn) | 9.4 | 14.8 | -3.2 | 4.1 | -2.1 | nt | nt
O=C(Cn1cc(C(F)(F)F)ccc1=O)Nc1ccc2c(c1)OCO2 | nt | nt | nt | 17.1* | nt | -0.6 | -3.4
CCN(CC)S(=O)(=O)c1cc(NC(=O)C2CCN(c3ncnc4sc(C)c(C)c34)CC2)ccc1Cl | 21.0 | -16.8 | 2.6 | -7.7 | -0.8 | nt | nt
Cc1ccc(C(=O)N/C(=C/c2ccc(-c3cccc([N+](=O)[O-])c3)o2)C(=O)NC(C)C)cc1 | -1.1 | -36.0 | 6.0 | 21.1* | 6.2 | -0.1 | 1.1
Cc1ccc(-n2c(N)c(C(N)=O)sc2=S)cc1 | -14.8 | 12.7 | -2.6 | 18.8* | 6.8 | -0.7 | -4.7
O=C(c1ccc(CS(=O)c2cccc(Cl)c2)o1)N1CCN(c2ccccn2)CC1 (stereo not drawn) | -14.4 | -3.9 | 0.7 | 5.2 | 1.9 | nt | nt
CC(=O)NCCNc1nc(NCC2CC2)nc2cc(-c3ccccc3)sc12 | nt | nt | nt | -10.6 | nt | nt | nt
O=C(CSc1ccc2ccccc2c1)NCCc1ccc(O)c(O)c1 | -13.5 | -19.6 | 4.2 | 31.1* | 4.9 | -0.2 | 100.9*
